Reference: the OligoGym collection

Molecular target: AKT3
Experiment: pooled miR-30 sensor sort-seq; sequence = guide strand
Conditions: shRNA

Sequence	sensor-assay potency score (higher = more potent)
TAGTCTGAGCTGTAAATTCTTC	-1.06
TTGTAGAAAGGTAACCTCCCAC	-0.166
TTTATCATATACATCTTGCCAG	0.12
TATTGTAATAGTCTGAGCTGTA	0.29
TTGTCTTTCTTTTATGATGGGT	-0.0312
TTTAAAAGGAGGTACAAGCTTT	-0.528
TTATCTTCTAACACCTCTGGTG	-0.243
TTATCATATACATCTTGCCAGT	-1.09
TATCTTCTAACACCTCTGGTGC	-0.701
TTATTGTAATAGTCTGAGCTGT	-0.326
TATAACAGTAGTCCACTGGAGA	-0.667
TAGTCCACTGGAGACATCTGAT	-0.68

Molecular target: ALAD
Experiment: as above
Conditions: shRNA

Sequence	sensor-assay potency score (higher = more potent)
TAGGCTGTATGTCATCAGGAAC	-1.11
TACCACCTGACATCCTGCCTTG	-0.254
TTGACTTAGCTGCATCCCGGAA	-1.25
TGGATTGCCTCAATAGCTGGGG	-0.361
AAGCTGGGCTTGACTTAGCTGC	-1.16
TTTGGTTTTCACTTGTCTGAGG	-0.0275
